# Experimental data as given in PubChem BioAssay.
# Values joined by “and” are separate entries in the source; they are usually repeats but may differ in a detail not shown here. Identical values can stand only once. Active and inactive are the calls of the source.
# Key:
# [1] = anti-His antibody binders, primary screen, artefact control for SMM control protein annotation, biochemical, small-molecule microarray, 635 nm fluorescence (AID 1128); settings: anti-His Alexa647 antibody binding, higher = more signal;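 note: score merges feature fluorescence with signal-to-noise for each printed compound spot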
# [2] = test system: Human papillomavirus type 1a E7 protein (residues 1-88); assay: HPV1a E7 small-molecule binders, primary screen, biochemical, small-molecule microarray, residues 1-88, 635 nm (AID 1129); settings: small-molecule microarray binding, fluorescence 635 nm; higher = more signal
# [3] = biological target: Focal adhesion kinase 1 (Homo sapiens) (UniProt Q05397); assay: small-molecule microarray binders of FAK, primary screen, biochemical, 635/667 nm fluorescence, BSA, DTT (AID 1130); settings: PTK2 binding, 635 nm fluorescence, higher = more signal;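 note: composite of spot emission at 667 nm and signal to noise over triplicate slides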
# Sequence of Focal adhesion kinase 1 (Homo sapiens) (Q05397 whole entry, looked up): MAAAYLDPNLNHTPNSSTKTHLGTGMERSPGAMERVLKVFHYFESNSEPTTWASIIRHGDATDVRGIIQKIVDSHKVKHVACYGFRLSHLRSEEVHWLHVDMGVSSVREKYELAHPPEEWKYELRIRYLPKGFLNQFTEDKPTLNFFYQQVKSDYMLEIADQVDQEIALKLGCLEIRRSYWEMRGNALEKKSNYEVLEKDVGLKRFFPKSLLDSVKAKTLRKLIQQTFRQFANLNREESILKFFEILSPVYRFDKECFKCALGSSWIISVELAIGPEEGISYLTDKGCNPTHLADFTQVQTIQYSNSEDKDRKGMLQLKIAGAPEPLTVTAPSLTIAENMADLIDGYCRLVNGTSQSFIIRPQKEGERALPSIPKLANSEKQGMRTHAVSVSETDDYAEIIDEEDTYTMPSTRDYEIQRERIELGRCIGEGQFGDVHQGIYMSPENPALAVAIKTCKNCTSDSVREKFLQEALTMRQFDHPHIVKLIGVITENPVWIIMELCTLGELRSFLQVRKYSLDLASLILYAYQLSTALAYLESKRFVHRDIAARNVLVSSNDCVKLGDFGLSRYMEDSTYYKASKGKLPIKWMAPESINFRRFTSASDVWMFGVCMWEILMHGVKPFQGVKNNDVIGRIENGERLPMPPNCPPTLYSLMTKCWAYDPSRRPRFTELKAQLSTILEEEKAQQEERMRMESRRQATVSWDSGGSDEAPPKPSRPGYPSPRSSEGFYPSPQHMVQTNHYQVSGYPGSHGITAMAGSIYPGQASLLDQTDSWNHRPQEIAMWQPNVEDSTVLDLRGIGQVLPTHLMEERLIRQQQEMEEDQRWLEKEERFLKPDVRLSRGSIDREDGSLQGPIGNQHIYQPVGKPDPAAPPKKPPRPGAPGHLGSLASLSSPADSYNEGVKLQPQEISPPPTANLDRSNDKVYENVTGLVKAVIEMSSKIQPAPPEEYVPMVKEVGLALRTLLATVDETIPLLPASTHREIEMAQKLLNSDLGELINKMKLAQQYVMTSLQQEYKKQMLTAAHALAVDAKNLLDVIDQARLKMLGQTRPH
# [4] = test system: Fibrinogen (Alexa647-labelled); assay: fibrinogen binders on compound microarrays, profiling panel, artefact control for SMM control-protein annotation, biochemical, small-molecule microarray, 635/667 nm fluorescence (AID 1131); settings: fibrinogen-A647 binding fluorescence, higher = more signal;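 note: z-score merges 667 nm fluorescence with per-spot signal-to-noise over triplicate slides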
# [5] = biological target: Follistatin (Homo sapiens) (UniProt P19883); assay: follistatin binders on small-molecule microarrays, primary screen, biochemical, small-molecule microarray, 635/667 nm fluorescence (AID 1132); settings: FST binding, 635 nm fluorescence, higher = more signal
# Sequence of Follistatin (Homo sapiens) (P19883 whole entry, looked up): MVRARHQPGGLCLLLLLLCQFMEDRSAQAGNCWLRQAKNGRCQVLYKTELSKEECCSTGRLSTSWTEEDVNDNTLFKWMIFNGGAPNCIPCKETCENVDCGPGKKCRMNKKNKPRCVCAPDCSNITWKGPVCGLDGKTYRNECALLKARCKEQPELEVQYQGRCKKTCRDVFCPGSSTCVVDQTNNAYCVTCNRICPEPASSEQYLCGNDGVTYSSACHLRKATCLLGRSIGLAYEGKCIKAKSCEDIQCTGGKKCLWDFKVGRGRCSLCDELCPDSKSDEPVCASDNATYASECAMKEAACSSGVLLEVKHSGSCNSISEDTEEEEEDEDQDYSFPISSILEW
# [6] = biological target: Fibroblast growth factor 2 (Homo sapiens) (UniProt P09038); assay: FGF2 binders on small-molecule microarrays, primary screen, biochemical, small-molecule microarray, 635/667 nm fluorescence (AID 1133); settings: small-molecule microarray binding, FGF2, fluorescence 635/667; higher = more signal
# Sequence of Fibroblast growth factor 2 (Homo sapiens) (P09038 whole entry, looked up): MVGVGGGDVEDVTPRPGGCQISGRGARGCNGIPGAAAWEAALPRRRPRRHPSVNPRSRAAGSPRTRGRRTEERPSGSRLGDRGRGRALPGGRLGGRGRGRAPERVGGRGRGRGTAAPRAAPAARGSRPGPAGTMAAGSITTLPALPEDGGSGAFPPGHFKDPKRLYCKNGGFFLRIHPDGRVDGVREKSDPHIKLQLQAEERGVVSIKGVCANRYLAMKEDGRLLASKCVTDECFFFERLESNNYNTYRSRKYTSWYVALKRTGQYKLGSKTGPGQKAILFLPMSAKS
# [7] = mitochondrial membrane potential change in A549 cells, profiling panel, cell-based, JC-1 fluorescence, basal, 24 h, 100 nL (AID 1138); settings: higher = more signal;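 note: A549 lung adenocarcinoma cells under basal conditions with no added stimulus; test concentration not given here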
# Lefty1 = Lefty1 binders on small-molecule microarrays, primary screen, biochemical, small-molecule microarray, 635/667 nm fluorescence (AID 1139); settings: small-molecule microarray binding, fluorescence 635/667; higher = more signal
# [8] = test system: wheat germ agglutinin (Triticum aestivum), Alexa647-labelled; assay: wheat germ agglutinin binders on compound microarrays, profiling panel, artefact control for SMM control-protein annotation, biochemical, small-molecule microarray, 635/667 nm fluorescence (AID 1140); settings: WGA-A647 binding, 635 nm fluorescence, higher = more signal;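 note: score merges 667 nm feature emission with signal to noise over triplicate slides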
# [9] = biological target: Luciferin 4-monooxygenase (Photinus pyralis) (UniProt P08659); assay: firefly luciferase enzyme inhibitors, primary screen, biochemical, luminescence, purified enzyme, 2006 set (AID 1141); settings: SteadyGlo luminescence, 30 min, higher = more signal, called active from +8 up or from −8 down;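 note: cell-free assay with purified firefly luciferase at 100 ng per well in PBS; test concentration not given here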
# Sequence of Luciferin 4-monooxygenase (Photinus pyralis) (P08659 whole entry, looked up): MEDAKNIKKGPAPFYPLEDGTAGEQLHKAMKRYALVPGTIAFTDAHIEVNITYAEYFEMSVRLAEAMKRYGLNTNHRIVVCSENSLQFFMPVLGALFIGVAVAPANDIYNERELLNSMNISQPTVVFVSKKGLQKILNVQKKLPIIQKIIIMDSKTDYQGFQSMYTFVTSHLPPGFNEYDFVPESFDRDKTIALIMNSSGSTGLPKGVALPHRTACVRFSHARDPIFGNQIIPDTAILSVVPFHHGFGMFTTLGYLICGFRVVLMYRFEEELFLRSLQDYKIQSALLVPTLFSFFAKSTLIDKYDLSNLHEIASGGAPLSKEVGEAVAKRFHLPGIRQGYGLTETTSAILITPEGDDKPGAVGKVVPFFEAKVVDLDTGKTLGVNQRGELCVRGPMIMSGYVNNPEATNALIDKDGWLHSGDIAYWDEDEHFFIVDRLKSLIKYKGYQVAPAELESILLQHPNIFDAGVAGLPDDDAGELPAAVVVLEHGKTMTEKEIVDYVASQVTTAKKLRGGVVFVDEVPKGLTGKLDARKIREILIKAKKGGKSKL
Compound,composite z-score [1],composite z-score [2],composite z-score [3],composite z-score [4],composite z-score [5],composite z-score [6],z-score [7],composite z-score (Lefty1),composite z-score [8],z-score [9]
C=C[C@H](C)[C@H](O)c1ccc(O)c2ccccc12,2.31 and -0.782,-0.402 and -0.622,-0.0703 and -0.493,-0.22 and -0.58,0.0456 and 0.32,-0.671 and 1.31,-0.145 and 1.39,-0.494 and 0.152,-0.0985 and -0.45,-1 (inactive) and -2.28 (inactive)
C=CCN1C(=O)[C@]2(O[C@H](CCn3cc(CCO)nn3)[C@@H]([Si](C)(C)c3ccc(OC)cc3)[C@@H]2C)c2cc(N3C(=O)c4cccc5cccc3c45)ccc21,0.783 and 1.59,1.14 and 1.08,0.216 and 0.369,0.57 and 0.583,0.687 and 0.0673,0.296 and 0.381,-1.09 and -0.743,0.794 and 0.721,0.532 and 0.53,-0.511 (inactive) and 0.185 (inactive)
C=CCN(C(=O)C(c1cccs1)N(C(=O)/C=C\C(=O)O)C(C)(C)CO)C(C)(C)C (stereo not given),-0.119 and 1.08,0.0785 and -0.562,-0.033 and 0.193,-0.654 and 0.99,-0.493 and -1.32,-0.454 and -0.588,1.12 and 0.815,-1.35 and -1.25,-0.452 and -0.231,-1.45 (inactive) and -0.975 (inactive)
C=CCN(Cc1ccccc1)C(=O)C1N(CCOCCO)C(=O)C2C(C(=O)O)C3C=CC21O3 (stereo not given),-1.85 and -0.223,-0.804 and -0.812,-1.29 and -0.708,-1.23 and -1.34,-3.29 and -1.2,-2.01 and -1.98,1.2 and -0.743,-2.56 and -2.05,-0.94 and -1.25,-0.582 (inactive) and 1.28 (inactive)
CCCNC(=O)OC[C@H]1O[C@H](CCON=C(C)CCC(=O)OC[C@H]2O[C@H](C#Cc3ccccc3)C=C[C@@H]2Oc2ccc(C)cc2)C=C[C@@H]1Oc1ccc(OC)cc1,0.0888,-0.216,-0.17,-0.185,-0.437,-0.251,-0.611,0.0233,-0.26,1.41 (inactive)
C=CC[C@H](O)c1ccc(OCCO)cc1,0.185 and 0.0367,-1.1 and -1.32,-1.14 and -0.38,-0.0902 and -3.21,0.519 and 0.726,-0.442 and 0.17,-0.441 and 0.564,-0.748 and -0.0547,0.542 and 0.645,-1.15 (inactive) and -1.17 (inactive)
COC(=O)C1=C(C)N(Cc2ccccc2)C2=C3C(=O)N(C)C(=O)[C@@H]3[C@@](O)(C(=O)OC)C(=O)N2[C@@H]1c1ccccc1,0.21 and -0.0385,0.311 and 0.614,0.128 and 0.276,0.269 and 0.335,0.355 and 0.223,0.55 and 0.24,0.286 and 0.239,-0.0227 and 0.627,0.129 and -0.0358,-0.598 (inactive) and -2.38 (inactive)
CCOC(=O)c1ccc(NC(=O)O[C@H]2[C@H](OC(=O)Nc3ccccc3)[C@H](OC(=O)Nc3ccccc3)[C@@H](OC)O[C@@H]2CO)cc1,1.27 and 1.9,1.21 and 1.23,0.495 and 1.09,0.982 and 0.709,1.27 and 1.31,1.19 and 0.806,-0.469 and -0.781,0.551 and 1.15,0.96 and 1.22,0.197 (inactive) and -0.2 (inactive)
CC(=O)OC[C@H]1O[C@H](C#CC(C)(C)C)C=C[C@@H]1OC(C)=O,0.726,0.996,0.589,0.979,0.418,0.791,0.707,1.22,0.445,-1.22 (inactive)
CC(C)=NOC[C@@H](O)COCc1ccco1,1.27,-1.73,-0.395,-1.83,0.112,0.782,0.354,-0.181,-0.988,-1.28 (inactive)
CC(C)=NOCc1ccc(-c2cn([C@@H]3COC[C@H]3O)nn2)cc1,1.03,0.245,-0.115,-0.4,0.218,0.299,0.11,0.402,-0.132,-1.12 (inactive)
C[C@@H]1CN2[C@@H](CC[C@@H](C)[C@@H]2c2ccc(Br)cc2)C(=O)O1,0.513 and -0.557,-1.13 and 0.142,-0.0732 and 0.591,-0.459 and -0.964,-0.138 and 0.0634,0.0798 and 0.44,1.14 and 1.07,-0.0013 and 0.133,-0.556 and 0.125,-0.678 (inactive) and -1.36 (inactive)
COC(=O)C1=C(C)N(Cc2ccccc2)C2=C(C(=O)c3ccccc3)[C@H](c3ccccc3)[C@@](O)(C(=O)OC)C(=O)N2[C@@H]1c1ccccc1,0.326 and -0.476,0.477 and 0.778,0.0825 and 1.11,0.435 and -0.0657,0.526 and 0.424,0.442 and 0.433,0.722 and 0.241,0.571 and 0.636,0.419 and -0.0152,-1.49 (inactive) and -0.0191 (inactive)
CC(C)OC(=O)C=C1C[C@@H](c2cccc(C(F)(F)F)c2)O[C@@H](c2cccc(C(F)(F)F)c2)O1,0.143 and 0.877,1.17 and 0.699,0.805 and 0.224,0.795 and 0.302,-0.618 and -1.57,-0.496 and -0.841,1.52 and 2.59,-0.392 and -0.925,0.627 and 0.443,-0.864 (inactive) and 0.747 (inactive)
COc1ccc(COC(=O)NN=C2C[C@@H](O)[C@@H](O)[C@@H]3[C@@H]4C(=O)N(C(C)(C)C)C(=O)[C@@H]4CC[C@H]23)cc1,1.34,0.797,0.0704,0.816,0.126,0.699,0.453,0.281,0.0873,-1.08 (inactive)
C[N+](C)(C)CCCCCCNC(=O)[C@H]1C[C@H]2C(=O)N[C@@H](CCCC[N+](C)(C)C)C(=O)N2[C@H]1c1ccc(O)cc1,-0.389 and 0.368,-0.558 and -0.643,-0.391 and -0.0304,-0.112 and -0.705,1.13 and 1.16,1.52 and 0.18,-1.08 and -0.207,1.56 and 0.452,0.618 and -0.277,1.03 (inactive) and 0.485 (inactive)
C[C@@H](ON=C1[C@H]2CCn3c(=O)n(-c4ccccc4)c(=O)n3[C@H]2[C@H](O)[C@@H]2O[C@H]12)c1cn([C@H](CO)Cc2ccccc2)nn1,2.66,0.23,-0.109,0.343,0.523,0.185,-0.546,0.467,-0.424,-0.116 (inactive)
CCCC[C@@H]1CN2[C@@H](CC[C@@H](C)[C@@H]2c2ccc(Br)cc2)C(=O)O1,2.07 and 0.917,1.16 and 0.572,0.367 and -0.0877,0.822 and 0.727,0.493 and 0.606,0.295 and 0.952,-0.555 and 1.63,0.647 and 0.882,0.303 and 0.182,0.355 (inactive) and -0.572 (inactive)
COC(=O)C1=C(C)N(Cc2ccccc2)C2=C3C(=O)CCC[C@@H]3[C@@](O)(C(=O)OC)C(=O)N2[C@@H]1c1ccccc1,0.043 and -0.496,0.501 and 0.0093,-0.12 and 0.177,0.335 and -1.14,0.584 and 0.158,0.997 and 0.581,1.22 and 0.728,0.573 and 0.217,0.121 and -1.1,-1.29 (inactive) and -1.47 (inactive)
CO[C@H]1COC(=O)CC=C[C@@H](C)COC(=O)[C@@H](OCc2ccccc2)C=C[C@@H]1C,0.563,-1.07,-0.279,-1.44,1.47,1.74,1.8,1.65,-1.13,-0.917 (inactive)
C=CCN(C(=O)C1N(CCOCCO)C(=O)C2C(C(=O)O)C3C=CC21O3)c1ccc(OC)cc1 (stereo not given),-0.576 and -1.3,-1.57 and -1.78,0.748 and -0.878,-1.13 and -2.1,-2.1 and -2.52,-0.792 and -1.54,0.154 and 0.454,-2.56 and -2.64,-0.937 and -1.41,-0.505 (inactive) and -0.392 (inactive)
COC(=O)CC=C[C@@H](C)[C@@H](CO)NS(=O)(=O)c1ccc(C)cc1,0.929 and 0.293,0.298 and 0.512,0.0223 and -0.111,-0.223 and 0.225,0.523 and 0.791,0.646 and 0.574,-0.145 and 0.884,0.648 and 0.88,-0.22 and 0.117,0.0494 (inactive) and -0.803 (inactive)
C=CCN(CCCC)C(=O)C1N(c2c(Cl)cccc2CO)C(=O)C2C(C(=O)O)C3C=CC21O3 (stereo not given),-1.86 and 1.18,-1.93 and -0.108,-0.983 and 0.896,-1.58 and -2.29,-1.71 and -0.64,-1.09 and -1.49,-1 and -0.998,-2.11 and -0.973,-1.16 and -0.0139,0.758 (inactive) and 1.51 (inactive)
CCCC[C@@H]1CN2[C@H](c3ccc(Br)cc3)[C@@H](C)CC[C@H]2C(=O)O1,-0.408 and 2.44,-0.535 and -0.105,-0.0211 and 0.0131,-0.167 and 0.546,0.0438 and -0.0845,0.186 and 0.0412,0.5 and 0.647,-0.128 and 0.0556,-0.22 and 0.313,-0.052 (inactive) and -1.79 (inactive)
COC(=O)C1=C(C)N(Cc2ccccc2)[C@]23O[C@](C(=O)OC)(C(=O)N2[C@@H]1c1ccccc1)[C@@H](C(=O)OC)[C@H]3C(=O)OC,0.297 and 1.07,-0.813 and 0.143,-0.277 and 0.2,-2.79 and -0.188,-0.998 and 0.452,-0.179 and 0.403,0.604 and 0.301,-0.625 and 0.747,0.753 and -0.487,-0.781 (inactive) and -1.8 (inactive)
Cc1ccc(S(=O)(=O)N[C@@H]2COC(=O)CC=C[C@@H](C)[C@@H]3C=C[C@H](O)[C@@H](COC(=O)CC=C[C@H]2C)O3)cc1,-0.226 and -0.118,-0.617 and -0.0999,-0.466 and -0.318,-0.656 and 0.267,1.34 and 0.443,1.01 and 0.578,1.78 and -1.7,1.26 and 0.632,-0.113 and -0.0881,-0.92 (inactive) and 1.02 (inactive)
